The results in this text go back to PubChem BioAssay (NCI).

Each structure is given as a SMILES string. Where “and” joins values, the source holds several entries; their conditions need not be identical. Equal values may be shown once. This is part of a sample that, as a whole, favours compounds with a hit. Of some 83,000 tested, about 20% had one in any assay.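 96-well plates, one dose, 48 hours. Percent growth reported; active if below 10.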 A number with no mark means an inactive call. Calls of active or inactive are those of the source.

The first test has as its system HOP-62 NSCLC. As to the kind of experiment: NCI-60 one-dose screen, 48 h (100 = growth as untreated, 0 = no growth, -100 = all killed). The settings on record: 1 µM. As to the method: Growth inhibition of the HOP-62 human Non-Small Cell Lung tumor cell line is measured as a screen for anti-cancer activity. Cells are grown in 96 well plates and exposed to the test compound for 48 hours. Compounds are tested at a single concentration, which is 10^-5 M for most compounds. The reported endpoint is percent growth (GI% or GIPRCNT), where numbers from 0 - 100% represent growth inhibition, and numbers from -100% - 0 represent cell death. For example, a value of 40 represents 60% growth inhibition. A value of 0 means no net growth occurred over the course of the experiment. A value of -40 indicates 40% of cells at the beginning of the experiment died by the end of the experiment. A value of -100 means all cells are dead at the end of the experiment.
NCI-60 Human Tumor Cell Lines Screen was performed using the standard one-dose NCI protocol, which is described in more detail at https://dtp.cancer.gov/discovery_development/nci-60/default.htm.
Compounds with GIPRCNT values below 10 were considered active. Activity score was based on GIPRCNT using the following formula: […]
Score is 0 for GIPRCNT values of 100 or above, 50 for GIPRCNT values of 0, and 100 for GIPRCNT values of -100.
Regarding `CC/C(=C(\c1ccc(O)cc1)c1ccc(OCCNC)cc1)c1ccccc1`, the growth is 97.8%.

Consider `CC/C(=C(\c1ccc(O)cc1)c1ccc(OCCN(C)C(=O)CCOCCNC(=O)c2ccc3c(c2)CN([C@@H]2CCC(=O)NC2=O)C3=O)cc1)c1ccccc1`, for which the growth was 95.1%.

As to `CC/C(=C(\c1ccc(O)cc1)c1ccc(OCCN(C)C(=O)COCCNC(=O)Cc2ccc3c(c2)CN([C@@H]2CCC(=O)NC2=O)C3=O)cc1)c1ccccc1`, the growth was 72%.

The test is the same for the next values; noted with them: 10 µM.
Regarding `CC/C(=C(\c1ccc(O)cc1)c1ccc(OCCNC)cc1)c1ccccc1`, the growth was 96.8%.

Take `CC/C(=C(\c1ccc(O)cc1)c1ccc(OCCN(C)C(=O)CCOCCNC(=O)c2ccc3c(c2)CN([C@@H]2CCC(=O)NC2=O)C3=O)cc1)c1ccccc1`: the growth was 94.4%.

In the case of `CC/C(=C(\c1ccc(O)cc1)c1ccc(OCCN(C)C(=O)COCCNC(=O)Cc2ccc3c(c2)CN([C@@H]2CCC(=O)NC2=O)C3=O)cc1)c1ccccc1`, the growth is 16.2%.

Still in this test, the particulars now being: 10 µM unless noted.
For the molecule `COc1ccc(C2=Nc3c(N)nc(N)nc3NC(c3ccc(Oc4nc(Nc5ccc(F)cc5)nc(N(C)C)n4)c(OC)c3)C2)cc1` (stereo not given), the growth is 82.5%.

With `COc1sc(/C=N/NC(=O)c2[nH]c3ccc(Br)cc3c2-c2ccccc2)cc1Cl`, the growth is -27% (active).

As for `O=C1CCC(N2C(=O)c3cccc(NCCOCCOCCOCCC(=O)NCCCC(=O)NC(c4ccc5c(c4)OCO5)c4cc(Cl)c5cccnc5c4O)c3C2=O)C(=O)C1` (stereo not given), the growth is 34.3%.

Regarding `CCOc1ccccc1NC(=O)N/C(N)=N/c1nc2ccccc2s1`, the growth is 33.6%.

Turning to `Nc1nc2cc(-c3ccc4ncnc(NCc5ccccc5)c4c3)ccc2o1`, the growth is -46.1% (active).

For `O=C(CSc1nc2sc3c(c2c(=O)n1-c1ccc(Cl)cc1)CCCC3)NNC(=O)c1ccc(Br)cc1`, the growth was 17%.

With `CCCCNC(=S)Nc1ccc(OCc2nc3ccc(Cl)cc3[nH]2)cc1`, the growth is 49.5%.

`COc1ccc(-c2cc(C(=O)Oc3ccc(C=O)cc3OC)nn2-c2ccc(S(C)(=O)=O)cc2)cc1`: the growth was 104%.

Take `COc1ccc(-c2nnc3c(/C=C/c4ccc(Br)cc4)nc4ccccc4n23)cc1`: the growth was 104%.

Turning to `Cn1cc(-c2cc(N)n3nc(-c4c[nH]c5ccc(Cl)cc45)cc3n2)c2cccnc21`, the growth was -88.9% (active).

On to `CCOc1ccccc1[C@H]1C(C(=O)c2ccc(Cl)cc2)C2(N[C@@H]1c1ccccc1)C(=O)Nc1ccccc12` (stereo not given in full), for which the growth was 32.9%.

With `COc1ccc(NC(=O)CSc2nnc(-c3ccc(-c4nc5ccccc5[nH]4)cc3)o2)cc1`, the growth was -15.8% (active).

`Fc1ccc(F)c(CNc2nc(SCCN3CCOCC3)nc3c2cnn3CC(Cl)c2ccc(Br)cc2)c1` (stereo not given): the growth was 47.8%.

With `COc1ccc2[nH]c(O)c(N=Nc3nc(-c4ccc(Cl)cc4)cs3)c2c1`, the growth was -26.6% (active).

With `Cc1ccc(C(=O)Nc2cc(-n3ccnc3C)cc(C(F)(F)F)c2)cc1C#Cc1cnc2cccnn12`, the growth is -7.58% (active).

On to `CC1=NN(C2=NC(=O)C(CC(=O)Nc3ccccc3C(F)(F)F)S2)C(c2ccc(N(C)C)cc2)C1` (stereo not given), for which the growth is 78.3%.

As to `Nc1nnc(-c2cncc(Br)c2)c(-c2c[nH]c3ccc(Br)cc23)n1`, the growth was 72.7%.

Regarding `CCC1(OC(=O)c2ccccc2SSCCOC(=O)CCCCC2SCC3NC(=O)NC32)C(=O)OCc2c1cc1n(c2=O)Cc2cc3ccccc3nc2-1` (stereo not given), the growth was 39.4%.

In the case of `O=C1CC(c2ccc(I)cc2)OC2C=Cc3ccccc3C12` (stereo not given), the growth is 98.7%.

Regarding `Oc1ccc(Cl)c(Nc2ncnc3c2cnn3CC(Cl)c2ccc(Br)cc2)c1` (stereo not given), the growth was 58.1%.

As for `NC1(c2ccc(-c3ccc4ncnc(NCc5ccccc5)c4c3)cn2)COC1`, the growth is 118% and 112%.

Turning to `CC1=C(C(=O)OCc2ccccc2)C(c2ccc(N(C)C)cc2)n2c(nc3ccccc32)N1` (stereo not given), the growth was 83.6%.

`COc1ccc(C(=O)c2c(N)c(C#N)cn2-c2ccc([N+](=O)[O-])cc2)cc1`: the growth was 83.4%.

Turning to `O=C(c1cc2cc(OCCCN3CCC3)ccc2[nH]1)N1C[C@@H](CCl)c2c1cc(OCc1ccccc1)c1ccccc21`, the growth is -44% (active).

With `O=C(N/N=C/c1c[nH]c2ccccc12)Nc1ccc(F)c(Cl)c1`, the growth was 53.8%.

Consider `O=C(CSc1nc2sc3c(c2c(=O)n1-c1ccc(Cl)cc1)CCCC3)NNC(=O)c1ccc(F)cc1`, for which the growth is 23.7%.

As to `Cc1ccc(NC(=O)N/N=C/c2c[nH]c3ccccc23)c(C)c1`, the growth was 34.4%.

On to `CNc1nc2ccccc2n2c(-c3ccc(O)c(O)c3)cnc12`, for which the growth is 26.5%.

For the molecule `O=C(c1ccc(O)cc1)C1[C@H](c2ccccc2Br)[C@@H](c2ccccc2)NC12C(=O)Nc1ccccc12` (stereo not given in full), the growth is 59.8%.

With `O=C1Nc2cc(-c3ccc(NS(=O)(=O)c4ccc([N+](=O)[O-])cc4)cc3)ccc2/C1=C/c1ccc[nH]1`, the growth is 0.132% (active).

In the case of `O=C(N/N=C/c1ccc(Cl)cc1)c1ccc(OCc2nc3ccc(Cl)cc3[nH]2)cc1`, the growth is -41.6% (active).

`OCCn1cc(-c2nc3ccc4[nH]ncc4c3c3c2CCCC3)cn1`: the growth is 57.7%.

`CN1CCN(CCS(=O)(=O)Nc2cc(-c3ccc4ncnc(Nc5ccc(F)c(Cl)c5)c4c3)cnc2Cl)CC1`: the growth is 39.9%.

In the case of `c1n[nH]cc1-c1nc2ccc3[nH]ncc3c2c2c1CC1(CC2)COC1`, the growth is 77.7%.
